Source: PubChem BioAssay (several laboratories)
A selection: hits, their analogues and other compounds. The true share with any hit is near 3.3%.
ERa SRC1 inh = ER-alpha (human) coactivator binding inhibition; P03372; TR-FRET ER-alpha LBD / SRC-1 peptide, estradiol-bound; inhibition, % at 25.6 µM; 86,000 compounds, 1.7% hits; in the data active = inhibition above about 50%
ERb coact inh = ER-beta (human) coactivator binding inhibition. 86,000 compounds, 1.3% hits. inhibition, % at 25.6 µM. Q92731. TR-FRET ER-beta LBD / SRC1-Cy5 peptide binding; receptor agonist-loaded with 1 µM estradiol. AID 633;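 active = compounds whose percent inhibition of the receptor-coactivator binding signal exceeds about 50% in the single-dose screen, limit read from the data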
FAK blocker = inhibitors of human focal adhesion kinase; Q05397; 97,000 compounds, 0.84% hits; biochemical FAK kinase activity assay; inhibition, %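 (tested at 7 µM)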; in the data active = inhibition above about 19%
Smad3 inh = inhibitors of human Smad3 transcription factor binding; TR-FRET Smad3/Dy647-FoxH1 peptide binding, europium anti-His; P84022; inhibition, % at 25 µM; AID 630; 88,000 compounds, 0.29% hits;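 active = compounds that reduce the energy-transfer binding signal between the protein and its labelled peptide by more than half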
Target sequence (P84022 whole entry, looked up): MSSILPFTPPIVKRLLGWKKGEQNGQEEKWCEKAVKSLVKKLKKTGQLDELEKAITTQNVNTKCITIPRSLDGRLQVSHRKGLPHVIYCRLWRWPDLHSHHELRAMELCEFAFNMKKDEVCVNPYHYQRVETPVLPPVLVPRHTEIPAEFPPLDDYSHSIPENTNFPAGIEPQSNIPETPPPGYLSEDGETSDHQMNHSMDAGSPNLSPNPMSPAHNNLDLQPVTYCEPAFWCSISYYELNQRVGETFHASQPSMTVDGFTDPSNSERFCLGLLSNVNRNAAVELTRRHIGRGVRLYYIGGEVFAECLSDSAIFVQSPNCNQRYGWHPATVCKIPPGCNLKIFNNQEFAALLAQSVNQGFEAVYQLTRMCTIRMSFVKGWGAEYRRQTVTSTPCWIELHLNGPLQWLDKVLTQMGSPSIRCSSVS
ERa SRC1 pot = enhances coactivator binding to human estrogen receptor alpha; P03372; TR-FRET ERalpha-LBD/SRC-Cy5 coactivator binding, 2 h; 100 = basal binding, no effect; coactivator binding (% of control), % at 25.6 µM; 86,000 compounds, 1.3% hits; in the data active = activity above about 200%;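 also: binding measured in presence of low estradiol as agonist stimulus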
Hits are given with their value; i = inactive; nt = not tested or not shown; [ ] = dose if it differs, or a comment.

SMILES | ERa SRC1 inh | ERb coact inh | FAK blocker | Smad3 inh | ERa SRC1 pot
N#Cc1ccsc1NC(=O)CSc1nnc(-c2ccccc2)o1 | nt | nt | i | nt | nt
O=C1C(Cl)=C(Nc2ccccc2O)C(=O)N1c1ccccc1 | 54[fluorescence artefact?] | i | i | i | i
Cc1c(C(=O)N2CCN(c3ccccc3)CC2)sc2ncnc(N3CCN(c4ccccc4)CC3)c12 | i | i | i | i | 399.9[fluorescence artefact?]
O=[N+]([O-])c1ccc2ncccc2c1CCc1c([N+](=O)[O-])ccc2ncccc12 | nt | nt | nt | i | nt
O=C(NCNC(=O)c1ccccc1)c1ccccc1 | i | i | i | i | i
N=C(N)SCc1nc(-c2ccc(Cl)cc2)no1 | nt | nt | nt | i | nt
Cc1ccccc1C(=O)Nc1cccc(C#N)c1 | i | i | i | i | i
NCCSCc1ccccc1Cl | nt | nt | nt | i | nt
O=C(O)C12CC3(C(=O)O)CC(C(=O)O)(CC(C(=O)O)(C1)C3=O)C2=O | nt | nt | nt | i | nt
N#Cc1c(N)nc(SCC(=O)C23CC4CC(CC(C4)C2)C3)c(C#N)c1-c1ccc(Cl)cc1 | i | i | i | i | 478.8[fluorescence artefact?]
Cc1ccc2nc(-c3cccc(NC(=O)c4ccc5c(c4)OCCO5)c3)oc2c1 | 68[fluorescence artefact?] | i | i | i | i
CCN1CCc2nc(NC(=O)c3ccc4c(c3)OCCO4)sc2C1 | 51[fluorescence artefact?] | i | i | i | i
Cc1ccc(C)c(C(=O)NCc2ccncc2)c1 | i | i | i | i | i
Cc1cc(C)cc(NC(=O)C2CCCN(c3nccc(C)n3)C2)c1 (stereo not given) | i | i | i | i | i
NC1=NC(c2ccc(Cl)cc2)n2c(nc3ccccc32)N1 (stereo not given) | i | i | i | i | i
CC(C)CC(OC(=O)c1cccs1)C(=O)NCc1ccco1 (stereo not given) | i | 58 | i | i | i
Cc1ccc(NC(=O)c2nnn(-c3cc(C)cc(C)c3)c2N)cc1 | i | i | i | i | i
Fc1ccc(-c2nnc(-n3nnc4ccccc43)c3ccccc23)cc1 | 57.8 | i | i | i | i
O=C1O[C@@H]([C@H](O)[C@H](O)[C@H](O)CO)[C@@H](O)[C@@H]1O | nt | nt | nt | i | nt
COc1ccc(OC)c(S(=O)(=O)N2CCCCCC2)c1 | i | i | nt | i | i
C[C@]1(O)CC[C@H]2[C@H]3CC=C4N5CCN=C5CC[C@@]4(C)[C@@H]3CC[C@@]21C | nt | nt | nt | i | nt
CNC(=O)CSc1nc2c(c(=O)n(C)c(=O)n2C)n1Cc1ccc(C)cc1 | i | i | i | i | 201
CCNc1nc(CC)nc2c1oc1ccccc12 | i | i | i | i | i
COc1cc2c(=O)n(CC3CCCO3)c(=O)n(CC(=O)Nc3cccc(Cl)c3)c2cc1OC (stereo not given) | i | i | i | 83[fluorescence artefact?] | i
C/C(=N\Nc1ccc2ccccc2n1)c1ccccc1O | nt | nt | nt | i | nt
SMILES | ERa SRC1 inh | ERb coact inh | FAK blocker | Smad3 inh | ERa SRC1 pot
O=C(Nc1ccc2c(c1)OCO2)Nc1ccc(Br)cn1 | i | i | i | i | 228
CN1CCN(c2ccc(Cl)cc2NC(=O)c2nn(-c3ccccc3)c(=O)c3ccccc23)CC1 | i | i | i | i | 242[fluorescence artefact?]
Cc1ccc(S(=O)(=O)NC(=O)Nc2ncn[nH]2)cc1 | nt | nt | nt | i | nt
Cn1ccnc1SCC(=O)Nc1ccc2c(c1)COC2=O | i | i | i | i | i
O=C(OCn1nnc2ccccc2c1=O)c1cn(-c2ccccc2)nc1-c1cccnc1 | 68 | i | i | i | i
Cc1oc(C(=O)Nc2ccc(O)cc2)cc1COc1ccccc1 | i | 51.7[fluorescence artefact?] | i | i | i
Cn1c(-c2ccc3nc(N)sc3c2)nc2cc(N)ccc21 | 64.0[fluorescence artefact?] | 53.7[fluorescence artefact?] | i | i | i
Cc1cc(NC(=O)CN2CCN(Cc3ccccc3)CC2)nc2c1c(=O)oc1ccccc12 | i | i | nt | i | i
CCn1cc(-c2cc(C(F)(F)F)n3nc(C(=O)O)cc3n2)c(C)n1 | 64.1[fluorescence artefact?] | 75.4[fluorescence artefact?] | i | i | i
O=S1(=O)C=CC(Nc2ccccc2)C1 (stereo not given) | i | i | i | i | i
Nc1ncnc2nc(N3CCN(CCO)CC3)[nH]c12 | nt | nt | nt | i | nt
N/C(=N\c1nc2ccccc2o1)NC(=O)c1ccccc1NC(=O)c1ccccc1 | i | 82.2 | i | i | i
Cc1ccc(S(=O)(=O)c2cc3c(=O)n4cccc(C)c4nc3n(CC3CCCO3)c2=N)cc1 (stereo not given) | i | i | nt | i | 290
N#C/C(=C(/O)CSc1nnc(Cc2cccs2)n1C1CCCCC1)c1nc2ccccc2[nH]1 | 77[fluorescence artefact?] | i | nt | i | i
Cc1ccc(NC(=O)c2ccc(OC(=O)c3ccco3)cc2)cc1 | i | i | i | i | 372[fluorescence artefact?]
O=C1c2ccccc2C(=O)N1CC1c2ccccc2CCN1C(=O)C1CCCCC1 (stereo not given) | i | i | i | i | i
COc1cc(NC(=O)CSc2nnc(-c3ccncc3)n2C2CCCCC2)ccc1NC(=O)c1ccco1 | nt | nt | i | nt | nt
CC1CCCCN1C(=O)C12CCC(C)(/C(=N/O)C1)C2(C)C (stereo not given) | i | i | i | i | i
CC1CCN(Cc2ccc(NC(=O)C3CCN(c4nnc(-n5cccc5)s4)CC3)cc2)CC1 | 85[fluorescence artefact?] | 72[fluorescence artefact?] | nt | i | i
c1ccc2cc(NCNc3ccc4ccccc4c3)ccc2c1 | nt | nt | nt | i | nt
c1ccc(-c2cc(-c3cc(-c4ccccn4)[nH]n3)n[nH]2)nc1 | nt | nt | nt | i | nt
COCCCn1c(=N)c(C(=O)NCc2ccc3c(c2)OCO3)cc2c(=O)n3cccc(C)c3nc21 | i | i | nt | i | i
CCN1CCc2c(sc3c2c(NCc2ccco2)nc2nnnn23)C1 | 85[fluorescence artefact?] | 62[fluorescence artefact?] | nt | i | i
CCOC(=O)c1cccc(NC(=O)COC)c1 | i | i | i | i | i
CC(C)CN(CCC(=O)O)CC(C)C | i | 60 | i | i | i
SMILES | ERa SRC1 inh | ERb coact inh | FAK blocker | Smad3 inh | ERa SRC1 pot
Cc1ccc(N[C@H](c2ccccc2)c2ccc3cccnc3c2O)cc1 | nt | nt | nt | i | nt
CCSc1nnc(NC(=O)COc2ccc3ccccc3c2)s1 | i | i | i | i | 259.2[fluorescence artefact?]
Cc1cc(NC(=O)c2cc(-c3ccccc3)on2)n(-c2ccccc2)n1 | i | i | i | i | 529[fluorescence artefact?]
COc1cccc(CNC(=O)c2nnn(CC(=O)Nc3ccc(C)c(C)c3)c2N)c1 | i | i | nt | i | 287
Cc1ccc(C)c(NC(=S)N(CCc2nc3cc(C)c(C)cc3[nH]2)Cc2cccnc2)c1 | nt | nt | i | nt | nt
Cc1ccc(CN(Cc2cc3cc(C)ccc3[nH]c2=O)C(=O)N2CCOCC2)cc1 | i | i | i | i | 484
COc1ccc(OCC(=O)N2CCN(C(=O)c3ccccc3)CC2)cc1 | i | i | i | i | 492[fluorescence artefact?]
COc1ccc(-c2nn(-c3ccccc3)cc2C#N)cc1 | i | i | i | i | i
COc1ccc2c(c1)-c1ccccc1S(=O)(=O)N2C(C)=O | 87[fluorescence artefact?] | 63[fluorescence artefact?] | i | i | i
CC(C)NC(=O)c1ccccc1NC(=O)CN(c1ccc2c(c1)OCO2)S(C)(=O)=O | i | i | i | i | i
CCOC(=O)c1sc(NC(=O)CSc2nc(C)cc(C)c2C#N)c(C#N)c1C | i | i | i | i | 267
CC(C)CC(c1nnnn1Cc1ccccc1)N1CCC(C(N)=O)CC1 (stereo not given) | i | i | i | i | 210.3[fluorescence artefact?]
Cc1ccc(S(=O)(=O)c2c(N)n(Cc3ccco3)c3nc4ccccc4nc23)cc1C | i | i | i | i | 220.5
C/C(N)=C(/C#N)C(=O)CSc1nnc(Nc2cccc(C)c2)s1 | 90.9[fluorescence artefact?] | 96.0[fluorescence artefact?] | i | i | i
O=C(O)c1ccccc1-c1ccccc1C(=O)Nc1ccc2c(c1)Cc1ccccc1-2 | nt | nt | nt | i | nt
Cc1cccc(-n2nnnc2SCC(=O)c2cc(C)n(Cc3ccco3)c2C)c1 | 89[fluorescence artefact?] | i | i | i | i
